From PubChem BioAssay
An excerpt weighted towards active compounds, which were near 3.1% of everything screened.
PMP22 txn = PMP22 gene transcription modulation | 43,000 compounds, 2% hits | S16 Pmp22-F2sN Schwann cells, FLuc/NLuc coincidence luminescence, 24 h | Potency, µM (series often up to 57.5 µM), without a hit: at the highest dose activity change, negative = inhibition, actives largely listed as inhibitors; active means clear falling dose curves in both reporters; inconclusive means both reporters move, but less clearly or upward; inactive means either reporter flat; the % is the NLuc reporter signal
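qHTS, 1536-well. Cells seeded, compounds added by pin tool, 24 h 37C. Nano-Glo reagent 1 (lysis/FLuc), 10 min RT, read; Stop&Glo, 10 min RT, read NLuc.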
S16 F2sN tox = cytotoxicity in S16 Pmp22-F2sN Schwann cells; S16 Pmp22-F2sN Schwann cells (luciferase reporters placed in the Pmp22 gene) viability, CellTiter-Glo, 24 h; Potency, µM (titrated, usually from 57.5 µM), inactives show at the highest dose activity change, negative = cytotoxicity, actives largely listed as cytotoxic; 43,000 compounds, 0.48% hits; AID 1508642; further: nearly all actives have a fitted effect of over 65% in size
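S16 Schwann cells carrying the Pmp22-F2sN reporter, seeded in 1536-well format, were exposed to library compounds for 24 h at 37C. Viability was read as CellTiter-Glo luminescence after 15 min at room temperature.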
mTORC1 inh = mTORC1 pathway inhibition measured by phospho-rpS6; Tsc2-/- p53-/- MEF, phospho-rpS6 immunofluorescence/PI, 24 h; Potency, µM (highest dose often 38.3 µM), for inactives: at the highest dose activity change, negative = inhibition, actives largely listed as inhibitors; 44,000 compounds, 0.78% hits; AID 493208;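 further: plate controls were DMSO for no effect and rapamycin for full effect; nearly all actives have a fitted effect of over 50% in size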
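Read-out: phospho-S6 Alexa-488 intensity over PI intensity per well, scored as % active cells using thresholds from rapamycin (7.5 nM) and DMSO controls. Tsc2-/-, p53-/- MEFs exposed to compound for 24 h; PI cell count recorded as viability.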
p53null 32C tox = selectivity test: cytotoxicity in p53 null cells, permissive temperature. H1299-neo p53 null cells, ATP luminescence, 24 h, 32C. Potency, µM (top dose mostly 46.1 µM), for inactives: at the highest dose activity change, negative = cytotoxicity, usual class: cytotoxic. 55,000 compounds, 0.62% hits;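 further: 0% = DMSO only and -100% = full killing by 100 µM tamoxifen; nearly all actives have a fitted effect of over 55% in size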
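Cells lacking p53 (H1299-neo) are plated at 600 per well and allowed to settle overnight at 37C. Test compounds (up to 46 uM) are added and held 24 hours at 32C, then ATP is quantified by luminescence.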
p53null 39C tox = selectivity test: cytotoxicity in p53 null cells, nonpermissive temperature; H1299 p53-null (neo) cells, 39C, ATPlite viability, 24 h; Potency, µM (highest dose often 46.1 µM), for inactives: at the top dose activity, negative = cell killing, usual class: cytotoxic; 55,000 compounds, 0.97% hits;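 further: 0% = DMSO only and -100% = full killing by 100 µM tamoxifen; nearly all actives have a fitted effect of over 50% in size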
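Temperature-shift cytotoxicity format: compound titrations on p53-null or A138V-expressing H1299 cells held 24 hr at 39C, cell ATP then measured, AC50 from Hill model.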
OvCa metastasis = inhibitors of ovarian cancer cell adhesion and invasion in omental model. 46,000 compounds, 0.1% hits. AID 1963576. SKOV3ip1-GFP adhesion/invasion on 3D omental model, fluorescence. Potency, µM (titrated, usually from 45.8 µM), for the others: at the top dose activity change, negative = inhibition, usual class: inhibitors;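 further: plate controls were DMSO wells for no effect and tomatine positive control wells for full effect; nearly all actives have a fitted effect of over 65% in size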
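Adhesion/invasion was scored as fixed GFP-labeled SKOV3ip1 cell counts (488/509 nm), normalized to DMSO and tomatine controls. Cancer cells in serum-free medium, with four compound doses (0.36-46 umol/L), sat 2 hr at RT then 16 hr at 37 C on a 48 hr fibroblast/mesothelial/ECM culture.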
Active calls of the source: *; i = inactive; u = inconclusive; x = not tested or not shown. Unless noted, the call rests on the fitted dose curve; in most records, active means well fitted curve in the direction sought with a large enough effect; inconclusive means small, poorly fitted or top-dose-only effect, or another doubt; inactive means no such curve, though single readings can be large; an effect the other way counts as inactive or inconclusive. Unless noted, on the % scale 0 is the no-effect control and ±100 the full control effect; potency means the concentration at half of the fitted maximal effect.

SMILES	PMP22 txn	S16 F2sN tox	mTORC1 inh	p53null 32C tox	p53null 39C tox	OvCa metastasis
COc1ccc(CNC(=O)c2cc(-c3ccc(OC)c(OC)c3)nc3n[nH]c(-c4ccc(C)cc4)c23)cc1	u	-13%	15µM*	-12%	-2%	u
COc1ccc(-c2cc(C(=O)NCc3ccc(F)cc3)c3c(-c4ccc(F)cc4)[nH]nc3n2)cc1OC	u	u	-6%	-14%	1%	-7%
COc1cccc(N2CCN(S(=O)(=O)c3ccc(-c4cnc(C5CC5)o4)cc3)CC2)c1	u	16µM*	0%	-10%	-25%	i
CC(C)Cn1c(/C=C/c2ccc(F)cc2)nc2ccccc21	u	u	-20%	11µM*	7.9µM*	-14%
CCCN(C(=O)COc1cc(=O)n(CC)c2ccccc12)c1ccc(C(C)C)cc1	u	-13%	u	116%	u	u
CCc1c(C)sc2c1CCN(Cc1ccc(C#N)cc1)C2c1ccccc1 (stereo unspecified)	u	u	13%	-3%	-16%	-1%
CCN(CC)c1ccc(C(=O)NCc2ccc3c(c2)CCN3C(=O)c2ccc(F)cc2)cc1	7.3µM*	u	-7%	7%	17%	0%
CC(=O)Nc1ccc(NC(=O)CN(C)S(=O)(=O)c2ccc3c(c2)CCCC(=O)N3)cc1	9%	-17%	6%	5%	-14%	i
Cc1ccccc1CS(=O)(=O)c1ncc(Cl)c(C(=O)Nc2nnc(C(C)C)s2)n1	7µM*	u	9.3µM*	6%	u	u
Cc1cnc(Nc2ccc(OCCN3CCCC3)cc2)nc1Nc1cccc(S(=O)(=O)NC(C)(C)C)c1	x	x	x	x	x	32%
FC(F)(F)c1cccc(Nc2nc3nonc3nc2Nc2ccc(Cl)cc2)c1	5.6µM*	8.9µM*	u	u	13µM*	10µM*
COc1cccc(N2CCN(C(=O)C3CCN(S(=O)(=O)c4ccc5c(c4)oc(=O)n5C)CC3)CC2)c1	-21%	10%	-1%	-8%	11%	-5%
CC(C)(O)c1cc2nc(-c3cnc(N)nc3)nc(N3CCOCC3)c2s1	x	x	x	x	x	1%
Cc1cccc2nc(-c3ccccn3)c(Nc3ccc(F)cc3)n12	13µM*	u	-16%	22%	u	u
Cc1cc(Br)ccc1NC(=O)C1CCCN(S(=O)(=O)c2cccc3nonc23)C1 (stereo unspecified)	u	13%	-16%	-7%	-21%	i
Cc1cc(C)cc(NC(=O)c2cnn(-c3ccc(C)c(C)c3)c2C2CCNCC2)c1	u	u	7.4µM*	19%	-10%	i
Nc1cc(-c2nc3ncccc3o2)ccc1Cl	x	x	x	-28%	8%	x
O=C(c1cc(Cc2n[nH]c(=O)c3ccccc23)ccc1F)N1CCN(C(=O)C2CC2)CC1	x	x	x	x	x	0%
Cc1nc(C(=O)NCC(=O)O)c(O)c2ccc(Oc3ccccc3)cc12	x	x	x	x	x	4%
COc1ccccc1C(=O)Oc1c(Sc2ccccc2)c(C)nn1C(C)(C)C	14%	-21%	3%	u	13µM*	-5%
N[C@H]1CN(c2c(F)cc3c(=O)c(C(=O)O)cn(C4C[C@@H]4F)c3c2Cl)CC12CC2 (stereo partly specified)	x	x	x	x	x	-13%
Clc1ccc(C(Cn2ccnc2)OCc2ccc(Sc3ccccc3)cc2)c(Cl)c1 (stereo unspecified)	x	x	x	x	x	-7%
C[C@]12CC[C@@H]3c4ccc(O)cc4CC[C@H]3[C@H]1CC[C@H]2O	x	x	x	x	x	-9%
COc1cc(NC(=O)c2cccc3c2C(=O)N(C2CCCCC2)C3)cc(OC)c1OC	u	u	15µM*	17%	10%	i
CCc1ccccc1N1CC(c2nc3ccccc3n2CCOc2ccc(Cl)c(C)c2)CC1=O (stereo unspecified)	u	u	-16%	39%	18µM*	-28%
SMILES	PMP22 txn	S16 F2sN tox	mTORC1 inh	p53null 32C tox	p53null 39C tox	OvCa metastasis
O=C(O)c1cc(-c2ccc(C(F)(F)F)cc2)nc2n[nH]c(-c3ccccc3)c12	11%	19%	0%	u	16µM*	-12%
CCOc1ccc(NC(=O)c2ccccc2O)cc1	x	x	x	7.1µM*	7.9µM*	x
COCCCNC(=O)c1ccc2c(c1)nc1n2CCCCC1	-10%	6%	7%	u	13µM*	-8%
CC(=O)O[C@H]1C[C@@H]2CC[C@H]3[C@H]4C[C@H]([N+]5(C)CCCCC5)[C@@H](OC(C)=O)[C@@]4(C)CC[C@@H]3[C@@]2(C)C[C@H]1[N+]1(C)CCCCC1	x	x	x	x	x	15%
CNC(=O)[C@H](CC1=CN=C2C=CCC=C12)NC(=O)[C@@H](CC(=O)NO)CC(C)C	x	x	x	x	x	-6%
C=CC[N+]1([C@H]2C[C@H]3[C@@H]4CC[C@H]5C[C@H](O)[C@@H](N6CCOCC6)C[C@]5(C)[C@@H]4CC[C@]3(C)[C@H]2OC(C)=O)CCCC1	x	x	x	x	x	-14%
CCOC(=O)c1ccc(NC(=O)c2nsc3ccccc23)cc1	-16%	u	-4%	7.9µM*	10µM*	-7%
Cc1cc(C)c(NC(=O)Cn2c(=O)n(Cc3ccc4c(c3)OCO4)c(=O)c3ccccc32)c(C)c1	u	-6%	4%	4%	-11%	i
Cc1c(C(=O)Nc2ccc(C(=O)O)cc2)nnn1-c1ccccc1	15%	-5%	-21%	13µM*	u	-2%
COc1ccc(CCNC(=O)CCCn2nc(C)c3sc4ccccc4c3c2=O)cc1OC	-32%	-10%	18µM*	u	u	-1%
CCOc1cc(CNCCSc2nnnn2C)cc(Cl)c1OCc1ccc(Cl)cc1	u	-12%	16µM*	u	11µM*	u
CCCN(CCC)CCNC(=O)c1cc2c(-c3ccc(Cl)cc3)nn(C)c2s1	u	u	-13%	u	13µM*	i
COc1ccc2nc(C)cc(Nc3ccc(Cl)c(Cl)c3)c2c1	u	u	u	u	13µM*	u
COc1cccc(-c2nnc(Nc3nc4c(F)cccc4s3)o2)c1	x	x	x	u	2.5µM*	x
